This is a sample that favours compounds with a hit; in the whole collection about 1.2% have one here.
TrxR1 substrate: is turned over as a substrate by rat TrxR1; purified TrxR1 substrate turnover, NADPH consumption readout; AID 588456; Potency, µM (doses to about 114 µM); O89049; 390,000 compounds, 0.01% hits; further: nearly all actives have a fitted effect of over 50% in size
Target sequence (O89049 whole entry, looked up): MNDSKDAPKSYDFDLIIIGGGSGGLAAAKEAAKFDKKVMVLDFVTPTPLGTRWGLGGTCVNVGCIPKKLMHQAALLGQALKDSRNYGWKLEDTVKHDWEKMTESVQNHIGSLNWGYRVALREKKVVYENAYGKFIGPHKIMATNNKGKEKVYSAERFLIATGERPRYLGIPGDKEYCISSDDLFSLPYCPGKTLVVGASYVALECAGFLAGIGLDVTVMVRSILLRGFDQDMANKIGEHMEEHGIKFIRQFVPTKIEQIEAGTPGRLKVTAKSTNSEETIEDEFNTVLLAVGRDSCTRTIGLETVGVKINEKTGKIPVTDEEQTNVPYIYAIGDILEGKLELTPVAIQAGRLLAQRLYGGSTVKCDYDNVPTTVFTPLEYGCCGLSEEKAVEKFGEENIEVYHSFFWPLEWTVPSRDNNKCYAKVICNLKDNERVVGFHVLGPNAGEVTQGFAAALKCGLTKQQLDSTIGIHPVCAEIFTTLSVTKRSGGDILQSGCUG
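Rat TrxR1, dispensed at 90 nM, was prereduced with 400 uM NADPH (final) for 5 min at ~22 deg C, then incubated with compound 15 min before 400 uM selenite. A first-read NADPH fluorescence drop versus no-compound background flagged substrates.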
TrxR1 inh: blocks rat thioredoxin reductase 1. AID 588453. recombinant rTrxR1, NADPH fluorescence consumption, selenite substrate. O89049. Potency, µM (series often up to 114 µM), most hits filed as inhibitors. 390,000 compounds, 1% hits; further: nearly all actives have a fitted effect of over 65% in size
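Rat TrxR1 (90 nM in the dispensed reagent) was pre-reduced with 400 uM NADPH for 5 min at room temperature, then incubated with compound for 15 min. After 400 uM selenite was added, NADPH fluorescence (Ex 340/Em 450 nm) was followed for 8 min.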
GLS inhibitor: inhibitors of human glutaminase (GLS) | O94925 | GLS enzymatic activity, qHTS titration | Potency, µM (titrated, usually from 45.5 µM), most hits filed as inhibitors | 410,000 compounds, 0.21% hits | AID 624170
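Assay buffer: 45 mM KH2PO4 pH 8.2, 0.02% Tween-20. hKGA acts on L-glutamine (1 mM solution added); product glutamate is reported by an oxidase/peroxidase Amplex Red coupling, with fluorescence taken at baseline and 30 min.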
IDH1 R132H inh: human IDH1 R132H inhibition; 390,000 compounds, 0.093% hits; Potency, µM (series often up to 76.6 µM), hits mostly inhibitors; IDH1-R132H enzyme, NADPH consumption, diaphorase/resazurin fluorescence; O75874; further: nearly all actives have a fitted effect of over 65% in size
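IDH1-R132H (0.5 ug/mL dispensed) in pH 7.5 Tris buffer was preincubated 30 min with compound, then given a substrate mix of 0.016 mM NADPH and 2 mM alpha-KG for 80 min at room temperature; remaining NADPH was read by diaphorase/resazurin fluorescence.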
A number is an active result; i = inactive; ? = inconclusive; nt = not tested or not shown; [ ] = another dose, or the depositor's remark. The call rests on the fitted dose curve; in most records, active means well fitted curve in the direction sought with a large enough effect; inconclusive means small, poorly fitted or top-dose-only effect, or another doubt; inactive means no such curve, though single readings can be large; an effect the other way counts as inactive or inconclusive.

SMILES	TrxR1 substrate	TrxR1 inh	GLS inhibitor	IDH1 R132H inh
COc1cccc(CNC(=O)CSC2=Nc3ccccc3C3=NC(C(C)C)C(=O)N23)c1 (stereo not drawn)	i	i	i	i
Cn1c(=O)c2c(SCC(=O)NCc3ccco3)nc(-c3ccccc3F)nc2n(C)c1=O	i	i	i	i
Cc1ccccc1OCC(=O)Nc1cc(-c2cccc(Br)c2)nn1-c1ccccc1	i	i	i	i
ClC(Cl)(c1nnnn1-c1ccccc1)c1nnnn1-c1ccccc1	i	?	10µM	i
Nc1ccc(Nc2ccccc2)c(S(=O)(=O)O)c1	i	i	?	i
O=C(NC(=S)Nc1ccc(S(=O)(=O)Nc2nccs2)cc1)c1ccc(F)cc1	i	22.4µM	i	i
COc1ccc(C(C#N)N2N=C(C)CC2(C)C)cc1OC (stereo not drawn)	i	40µM	i	i
O=C(CSc1ccc(Cl)cc1)NC1CCCC1	i	i	i	i
CCOc1cc(C(=O)OCc2cc(=O)n3nc(CC)sc3n2)cc(OCC)c1OCC	i	i	i	i
O=C1CC(Sc2nnc(-c3ccccc3)o2)C(=O)N1c1ccccc1 (stereo not drawn)	i	7.1µM	i	i
O=C(COc1ccc(Br)cc1Br)Nc1ccc(S(=O)(=O)Nc2ncccn2)cc1	i	i	i	i
C[n+]1ccc(/C=C/c2ccc(C=S)cc2)c2ccccc21	i	i	nt	nt
O=C(Nc1cccc(Br)c1)N1CCN2CCCCC2C1 (stereo not drawn)	i	i	i	i
CC(C)(C)c1cc(CCC(=O)NCCc2ccccn2)cc(C(C)(C)C)c1O	i	i	10µM	i
CCOc1ccccc1NC(=O)Cn1nc(-c2ccco2)ccc1=O	i	32µM	i	i
N#C/C(=C/c1ccc(-c2ccc(S(N)(=O)=O)cc2)o1)c1nc2ccccc2s1	i	89µM	i	i
Cc1cc(NC(=O)CCOc2ccc(F)cc2)no1	i	14µM	i	i
O=C(COC(=O)c1ccc(O)cc1O)Nc1cccc2ccccc12	i	i	i	i
COc1cccc(C2C(C(=O)/C=C/c3ccco3)=C(O)C(=O)N2CCN2CCOCC2)c1 (stereo not drawn)	i	10µM	i	i
CCOc1ccccc1NC(=O)c1nc(S(=O)(=O)Cc2ccccc2)ncc1Cl	i	7.9µM	i	i
OCC(O)COc1ccc(Cl)cc1 (stereo not drawn)	nt	nt	i	nt
CN(C)c1ccc(/C=C/c2cccc3cc4ccccc4nc23)cc1	i	?	nt	nt
CC(C)C[C@@H](CN1CCC[C@@H]1CN1C(=O)C(=O)NC[C@@H]1Cc1ccccc1)N1C[C@H](Cc2ccccc2)N(CC2CCCCC2)C(=O)C1=O	nt	nt	i	nt
COc1cc2nc(N3CCNCC3)nc(N)c2cc1OC	i	79µM	nt	i
Nc1cccc2c(O)cc(S(=O)(=O)O)cc12	i	i	2.8µM	i
SMILES	TrxR1 substrate	TrxR1 inh	GLS inhibitor	IDH1 R132H inh
CCOC(=O)c1ccc(N2C(=O)c3n[nH]c(C)c3C2c2ccc(C(C)C)cc2)cc1 (stereo not drawn)	i	i	i	i
C#CCNC(=O)C1=C[C@@H](C)[C@H](CCCO)[C@@H](OCC)O1	i	18µM	i	i
COc1ccc(NC(=O)Cn2c(SCc3cccc(Cl)c3)nc3ccncc32)c(OC)c1OC	i	i	i	i
COCCNC(=O)C1(C)CCCN(C(=O)c2ccc(OC)cc2OC)C1 (stereo not drawn)	nt	nt	i	nt
Oc1ccc(N=C/C=C/c2cccc(Br)c2)cc1-c1nc2ccccc2s1	i	?	14.1µM	i
COC(=O)C1=C(C)NC(C)=C(C(=O)O[C@H]2CCN(Cc3ccccc3)C2)C1c1cccc([N+](=O)[O-])c1 (stereo partly drawn)	nt	nt	i	nt
O=C(NC1(C(F)(F)F)N=C(c2ccccc2)N(Cc2ccccc2)C1=O)c1ccc(F)cc1 (stereo not drawn)	i	i	i	i
O=C(CSc1nnc(-c2ccco2)c(-c2ccco2)n1)Nc1ccccc1	i	5.01µM	i	i
C=C1[C@@H](O)[C@H](CC(C)C)N(Cc2ccccc2Br)S1(=O)=O	i	5µM	i	i
Cc1ccc(-c2cc(C(=O)N3CCN(c4ccccc4O)CC3)c3ccccc3n2)cc1	i	i	7.1µM	i
CC(C)(C)C(=O)/C(=C/c1ccncc1)n1cncn1	i	18µM	i	i
CC(=O)O[C@]1(C(=O)CO)[C@@H](C)C[C@H]2[C@@H]3CCC4=CC(=O)C=C[C@]4(C)[C@@]3(F)[C@@H](O)C[C@]21C	nt	nt	i	nt
COc1cc(OC)c(NC(=O)N2CCOc3ccc(C)cc32)cc1Cl	i[11.4 µM]	i	i	i
Cc1ccc(Cn2c(SCc3ccc(C(=O)O)cc3)nc3cccnc32)cc1	i	i	i	i
O=c1[nH]n(-c2ccc(Cl)cc2)c(=O)c(Cl)c1Cl	i	22.4µM	i	i
CCOc1cc(/C=C\[N+](=O)[O-])ccc1OCC(=O)N1CCOCC1	i	8.91µM	i	i
O=C(CN1CCN(C(=O)c2ccco2)CC1)Nc1ccccc1	i	i	i	i
O=[N+]([O-])c1ccc(/C=N/Nc2nc(N3CCCC3)nc(N3CCCC3)n2)o1	i	i	i	i
COc1ccc(C(C[N+](=O)[O-])c2c(-c3ccccc3)cc3ccccn23)cc1 (stereo not drawn)	i	?	i	i
O=C1c2[nH]nc(-c3ccccc3O)c2C(c2ccccc2)N1Cc1ccco1 (stereo not drawn)	i	i	i	i
Cc1ccc(-c2cc(C3C4C=CCCC4(C)C(=O)N3Cc3ccccc3)ccc2F)cc1 (stereo not drawn)	i	i	nt	nt
COC(C/C=C/C(=O)[C@H](C)OCc1ccccc1)OC	i	44.7µM	i	i
O=C(CCc1ccc(O)cc1)c1c(O)cc(O)cc1O	i	10µM	i	i
COc1ccc(-c2nc3ccc(C4=C(C)CC(=O)NN4)cc3[nH]2)cc1	nt	nt	32µM	nt
CN(C)S(=O)(=O)c1cccc(NC(=O)COC(=O)/C=C/c2ccco2)c1	i	25.1µM	i	i
COc1ccc(NC(=O)CN2C(=O)C(C)(C)c3ccccc32)cc1Cl	i	i	i	i
CN(C)c1ccc(N=Nc2ccc(/C=C/c3ccnc4ccccc34)cc2)cc1	i	?	nt	nt
Cn1cnc([N+](=O)[O-])c1NC(C)(C)C	i	i	i	i
CCOCCc1nn2c(=O)cc(COC(=O)CNC(=O)c3ccc(F)cc3)nc2s1	i	i	i	i
CCC(=O)Nc1nnc(S(=O)(=O)N(C)Cc2ccco2)s1	i	?	i	i

Source: PubChem
